Measurements taken from PubChem BioAssay (NCATS).
Activity calls are given as the source filed them. How the calls were made is not given here.

System: HIV-1 nucleocapsid protein NCp7 (binding to TG oligonucleotide)
Assay: HIV Nucleocapsid (AID 346);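 further: potency is for inhibitors that block NC binding and lower polarization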
Conditions: HIV-1 NC / fluorescein-TGTGTGTG probe, fluorescence polarization
Method: NCGC Assay Overview: HIV-1 nucleocapsid protein (HIV-1 NC) is a small (6.5 kDa) basic zinc-finger protein which participates in packaging of viral genomic RNA. The spacing and metal-chelating residues (3 Cys, 1 His) of the Cys-X2-Cys-X4-His-X4-Cys Zn fingers are conserved among all known retroviruses (J. Med. Chem. 1998, 41, 1371-1381). HIV-1 NC was assayed for its binding to the consensus sequence single-stranded 5'-TGTGTGTG. […] High salt was included to increase the stringency of binding and inhibitor screen. Reducing agents and zinc were present to stabilize the nucleocapsid zinc-finger protein.
NCGC Assay Protocol Summary: Buffer. Hepes pH 7.5, 250mM NaCl, 1uM ZnCl2. 0.004% polyethylene glycol 20000. TCEP (100 uM) and 2-Mercaptoethanol (5 mM), added fresh the day of the experiment. Reagents/Controls. 10 nM TG4xF only in columns 3 and 4 as negative control. 10 nM TG4xF/100 nM HIV-1 NC in columns 1, 2, 5-48. Titration of control compound NSC-13778 (from 20 mM, then 1:2) pin-transferred to column 2. Assay Steps. Two uL of reagents were dispensed to 1536-well Kalypsys black plates. The plates were centrifuged for 1 min at 1000 rpm. Compounds and controls (20 nL) were transferred via Kalypsys PinTool. The plates were incubated for 1 hr at room temperature, and then read on ViewLux (Perkin-Elmer). High-throughput CCD imager using fluorescein polarization filter set and 45 seconds exposure time.
Potency means the concentration at half of the fitted maximal effect.

Row | SMILES | Potency
1 | CN(C)C(=O)c1ccc(-c2ccc3ncnc(N4CCC(C(=O)O)CC4)c3c2)cc1 | > 20 µM (inactive)
2 | O=C(Nc1ccccc1)N1CCCC2(CCN(C(=O)c3csnn3)CC2)C1 | > 20 µM (inactive)
3 | O=C(c1cccc(F)c1)N1CCC2(CC1)CCN(c1ccccc1)CC2 | > 20 µM (inactive)
4 | O=c1c(-c2ccc(F)c(F)c2)nc2cncnc2n1Cc1ccccc1Cl | > 20 µM (inactive)
5 | COc1cccc(-c2cncnc2NC2CCNCC2)c1 | > 20 µM (inactive)
6 | c1cncc(CNc2ncnc3ccc(-c4cccnc4)cc23)c1 | > 20 µM (inactive)
7 | FC(F)(F)c1ccccc1-c1nc(NCc2cccnc2)c2ccccc2n1 | > 20 µM (inactive)
8 | Cc1cnc(CNc2nc(-c3c(C)noc3C)nc3ccccc23)cn1 | > 20 µM (inactive)
9 | CS(=O)(=O)Nc1cccc(-c2nc(Nc3ccccc3)c3ccccc3n2)c1 | > 20 µM (inactive)
10 | CN1CCN(c2ncc3nc(-c4ccccc4)c(=O)n(CCC#N)c3n2)CC1 | > 20 µM (inactive)
11 | CN(C)c1ccc(-c2ccc3ncnc(N(C)Cc4ccco4)c3c2)cc1 | > 20 µM (inactive)
12 | O=C(c1ccncc1)N1CCC2(CCCN(c3ccc(-c4ccccc4)cc3)C2)CC1 | > 20 µM (inactive)
13 | Cc1noc(C)c1C(=O)N1CCC2(CC1)CCN(c1ccccn1)CC2 | > 20 µM (inactive)
14 | CN(C)c1ncc2nc(-c3cccs3)c(=O)n(CCc3ccccc3)c2n1 | > 20 µM (inactive)
15 | Cn1cccc1C(=O)N1CCC2(CC1)CN(C(c1ccccc1)c1ccccc1)C2 | > 20 µM (inactive)
16 | O=c1c(-c2ccc(F)cc2)nc2cnc(N3CCNCC3)nc2n1C1CC1 | > 20 µM (inactive)
17 | COc1cccc(Cn2c(=O)c(C)nc3cnc(OC)nc32)c1 | > 20 µM (inactive)
18 | COc1ccc(-n2c(=O)cnc3cnc(N4CCOCC4)nc32)cc1 | > 20 µM (inactive)
19 | CC(C)CN1CC[C@@]2(CCCN(S(=O)(=O)c3ccccc3)C2)C1 | > 20 µM (inactive)
20 | COC(=O)N1CCC2(CC1)CN(c1ccc(-c3ccccc3)cc1)C2 | > 20 µM (inactive)

Row | SMILES | Potency
21 | Cc1cnc(CNc2ccnc(-c3c(C)noc3C)n2)cn1 | > 20 µM (inactive)
22 | COCC(=O)N1CCC2(CC1)CCN(C(=O)Nc1ccc(OC)cc1)CC2 | > 20 µM (inactive)
23 | c1cncc(CNc2ccnc(-c3cccnc3)n2)c1 | > 20 µM (inactive)
24 | CNc1ncnc2ccc(-c3cccc(OC)c3)cc12 | > 20 µM (inactive)
25 | c1cc(NC2CC2)nc(-c2ccoc2)n1 | > 20 µM (inactive)
26 | CS(=O)(=O)N1CCC2(CCN(c3ccccc3)CC2)CC1 | > 20 µM (inactive)
27 | Cc1cnc(CNc2ncnc3ccc(-c4ccccc4CN(C)C)cc23)cn1 | > 20 µM (inactive)
28 | FC(F)(F)c1ccccc1-c1cncnc1NCc1cccnc1 | > 20 µM (inactive)
29 | CC(C)CN1CCC2(CC1)CCN(C(=O)c1cccn1C)CC2 | > 20 µM (inactive)
30 | COc1cccc(-c2cncnc2NCc2cccc(C)c2)c1 | > 20 µM (inactive)
31 | COC(=O)N1CCC2(CCN(Cc3nccs3)CC2)CC1 | > 20 µM (inactive)
32 | Cn1c(=O)c(-c2cccs2)nc2cncnc21 | > 20 µM (inactive)
33 | COc1ncc2nc(CCc3ccccc3)c(=O)n(CCc3ccccc3)c2n1 | > 20 µM (inactive)
34 | CN1CCN(c2cc(-c3ccccc3C(F)(F)F)ncn2)CC1 | > 20 µM (inactive)
35 | COCC(=O)N1CCC2(CC1)CN(Cc1ccc(C#N)cc1)C2 | > 20 µM (inactive)
36 | O=c1c(-c2cc(F)cc(F)c2)nc2cncnc2n1Cc1ccccc1Cl | > 20 µM (inactive)
37 | Cc1noc(C)c1C(=O)N1CCC[C@@]2(CCN(C(=O)Nc3cccc(C#N)c3)C2)C1 | > 20 µM (inactive)
38 | O=C(c1ccco1)N1CCC2(CCCN(c3ccccn3)C2)CC1 | > 20 µM (inactive)
39 | COc1ccc2[nH]cc(CCNc3nc(-c4cccc(NS(C)(=O)=O)c4)nc4ccccc34)c2c1 | > 20 µM (inactive)
40 | O=C(c1ccco1)N1CCC2(CC1)CCN(c1cccc(-c3ccccc3)c1)CC2 | > 20 µM (inactive)
